Reference: the supplement of paper PMC6555819

Assays:
Assay in all cases: PBM binding z-score (relative to random genomic background probes); higher = stronger binding; sequences stand for … in GC…GCGATTGACAGCGTAGAATGAAGG
[1] = test system: PPARg:RXRa DBDmut IVT, anti-RXR (DBD mutation: RXRa K156A/R161A, NR concentration 270 nM, RXRa partner concentration 90 nM)
Procedure, shortened: (§1)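 For binding z-scores, the reference was random background probes on custom Agilent 4×180K protein-binding microarrays. These arrays were incubated 1 h with ligand-free nuclear receptor dimers in PBS pH 7.4, 2% milk, 0.02% Triton X-100, 1 mM DTT, 0.2 mg/mL BSA and 0.4 mg/ml salmon testes DNA. Fluorescence was scanned after antibody detection of each partner (one per run) and regression-normalized.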

[2] = test system: PPARg:RXRa IVT, anti-PPARg (NR concentration 270 nM, RXRa partner concentration 90 nM)
Procedure, shortened: as §1

[3] = test system: PPARg DBDmut:RXRa IVT, anti-PPARg (DBD mutation: PPARg1 K132A/R137A, NR concentration 270 nM, RXRa partner concentration 90 nM)
Procedure, shortened: as §1

[4] = test system: PPARg DBDmut IVT, anti-PPARg (DBD mutation: PPARg1 K132A/R137A, NR concentration 270 nM)
Procedure, shortened: as §1

[5] = test system: PPARg homodimer (NR concentration 180 nM)
Procedure, shortened: as §1

[6] = test system: PXR:RXRa (NR concentration 270 nM, RXRa partner concentration 90 nM)
Procedure, shortened: as §1

[7] = test system: PXR homodimer (NR concentration 270 nM)
Procedure, shortened: as §1

[8] = test system: RARa:RXR (NR concentration 270 nM, RXRa partner concentration 90 nM)
Procedure, shortened: as §1

[9] = test system: RARa homodimer (NR concentration 270 nM)
Procedure, shortened: as §1

[10] = test system: RARb:RXRa (NR concentration 270 nM, RXRa partner concentration 90 nM)
Procedure, shortened: as §1

| Sequence | PBM binding z-score [1] | PBM binding z-score [2] | PBM binding z-score [3] | PBM binding z-score [4] | PBM binding z-score [5] | PBM binding z-score [6] | PBM binding z-score [7] | PBM binding z-score [8] | PBM binding z-score [9] | PBM binding z-score [10] |
| --- | --- | --- | --- | --- | --- | --- | --- | --- | --- | --- |
| TCTAGCAGGCCAGAGGGTCTCTCAAGAGGTACGG | 0.543 | -0.453 | -1.92 | -1.94 | -0.634 | -0.569 | -1.12 | -0.436 | -0.894 | -0.239 |
| CTCGATAGGTCGGTTGAGGTGAGTATACGGATAA | -0.342 | 0.362 | 0.83 | 0.287 | 0.144 | 1.21 | 0.123 | 1.11 | -0.0628 | 1.17 |
| GCTATTAGTTGCAAGGGCAACCGAATGATTCTCG | 0.729 | 0.0802 | -0.249 | -0.171 | 0.499 | 0.243 | 0.11 | -0.00266 | -0.474 | 1.37 |
| ATCTCTAGGTAACCAAGTTCAGTGATTGCCGAAC | 3.9 | 2.88 | 1.17 | 1.33 | 0.823 | 1.96 | 2.46 | 0.708 | 0.307 | 1.18 |
| CGTACAAGGTCAGCAGGTCAGTGAAAGCGACGTG | 3.86 | 4.79 | 1.35 | 0.315 | 3.51 | 3.82 | 0.382 | 5.17 | 1.11 | 5.23 |
| TCTTGTAGATCAGCAGGTTAACAAAGCTGGCCAA | 1.62 | 0.747 | -0.763 | -0.365 | 0.0617 | 0.171 | -0.584 | 0.489 | -0.289 | 0.359 |
| ATCGAAAGGTCGACTAGGTGAGTATACACCGTTT | 0.845 | 2.25 | 0.674 | 1.34 | 0.62 | 2.73 | 0.165 | 3.24 | 0.35 | 3.72 |
| GTACCAAGGTGATTAGGTCGTTGATGAGTAGGCG | 1.26 | 1.63 | 0.301 | -0.28 | 1.06 | 0.265 | 0.198 | 0.753 | 0.341 | 1.1 |
| CTCGAAAGGTTGTGCTCAGGTGAGTATACCAAAC | -0.27 | -0.00807 | -0.154 | -0.108 | 0.203 | 0.645 | -0.0824 | 1.38 | 0.121 | 1.2 |
| CAAACTAGGTCACAAAGGTCAAAGTCCGTGCGTA | 8.59 | 8.71 | 2.54 | 2.7 | 7.19 | 6.69 | 11.9 | 7.63 | 4.27 | 5.46 |
| ATATGTAGGTTACATCCGGGTCATTGAGGCTATG | 7.27 | 7.27 | 2.02 | 2.36 | 1.82 | 3.65 | 4.12 | 3.65 | 0.615 | 2.38 |
| TTACCAAGGTGACAGGTCGTTGATGCACGCCTTG | 2.31 | 3.79 | 0.46 | 0.0595 | 1.64 | 0.764 | 0.0726 | 1.14 | -0.207 | 2.05 |
| ACTCGGAGGAAAAAGGTCAGAGCTACGCCAGTGA | -0.318 | 1.1 | 0.319 | -0.672 | 1.74 | 2.65 | 0.00836 | 3.29 | 1.23 | 3.88 |
| GATACATGGTCAGCTAGAGGCCAGAGTATGGAAA | -0.61 | 0.0448 | -1.36 | -0.885 | -0.578 | -0.344 | -0.0734 | -0.157 | -0.619 | 0.819 |
| CCTACTGAGCCACGAAAGGTCATTGATTCAGTGA | 0.983 | 1.29 | -0.156 | 0.271 | 3.9 | 5.33 | 2.61 | 5.69 | 3.37 | 3.95 |
| CGTCCAAGGTCAGCAGGTCAGCGAAAGCGACGTG | 3.38 | 3.9 | -0.473 | -0.272 | 3.39 | 4.07 | 0.421 | 5.3 | 1.49 | 5.43 |
| TAGCCTAGGTCATGCGCGCCAGTATAGTGTCGGC | 2 | 3.17 | 0.974 | 0.266 | 2.85 | 1.55 | -0.618 | 2.62 | -0.473 | 3.74 |
| ATCGAAAGGTCGAAGGTGAGTAAACCCACCCGAA | 0.0227 | 2.17 | 0.972 | 0.487 | 1.89 | 3.11 | 0.0457 | 4.5 | 0.979 | 3.88 |
| ATCGAAAGGTCGCCGAGGTGAGTATACACCGTTT | 0.699 | 2.7 | 1.2 | 0.615 | 1.79 | 3.34 | 0.6 | 4.03 | 0.336 | 4.25 |
| GGAACGAGGGTATTCGAGTTGATAGCATGGCGAT | 0.383 | 0.201 | -0.0387 | -0.595 | -0.648 | 1.19 | -0.17 | 0.11 | -0.18 | -0.145 |
| TCTATTCGTTGAAGGGCAACCGACGAGTCCGTTT | 2 | 0.764 | 0.959 | 0.28 | 0.703 | 0.999 | 0.546 | 0.933 | 0.583 | 1.56 |
| CCTACTGGGCCACAGGTCATTGATTCCAATGCTC | 4.78 | 5.99 | -0.262 | -0.356 | 1.06 | 1.75 | 0.334 | 2.03 | -0.37 | 2.26 |
| CTACCAAGGTGAACAAGGTCGGTGATTACTATTC | 1.91 | 2.78 | 0.327 | -0.584 | 0.38 | 0.812 | 0.00939 | 1.11 | 0.0895 | 1.97 |
| CCTCGGAGGACAACAGGAGGTTAGAGCTGCCAGA | -0.279 | -0.491 | -1.7 | -1.73 | -0.214 | -0.222 | -0.363 | -0.127 | -0.352 | 1.32 |
